Screening results (PubChem BioAssay)
CHRM1 antagonist – human CHRM1 antagonism. CHO-K1 hM1, Fluo-8 calcium fluorescence, ACh EC80 antagonist. P11229. AID 588852. 360,000 tested, 1.3% active. inhibition, % at 3 µM;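 active = percent inhibition above its own plate's cutoff, namely the mean of that plate's compound wells plus 3 SD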;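 note: peak over basal fluorescence ratio during 140 s after agonist addition; 0% = ACh EC80 plus DMSO and 100% = DMSO alone without agonist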
Target sequence (P11229 whole entry, looked up): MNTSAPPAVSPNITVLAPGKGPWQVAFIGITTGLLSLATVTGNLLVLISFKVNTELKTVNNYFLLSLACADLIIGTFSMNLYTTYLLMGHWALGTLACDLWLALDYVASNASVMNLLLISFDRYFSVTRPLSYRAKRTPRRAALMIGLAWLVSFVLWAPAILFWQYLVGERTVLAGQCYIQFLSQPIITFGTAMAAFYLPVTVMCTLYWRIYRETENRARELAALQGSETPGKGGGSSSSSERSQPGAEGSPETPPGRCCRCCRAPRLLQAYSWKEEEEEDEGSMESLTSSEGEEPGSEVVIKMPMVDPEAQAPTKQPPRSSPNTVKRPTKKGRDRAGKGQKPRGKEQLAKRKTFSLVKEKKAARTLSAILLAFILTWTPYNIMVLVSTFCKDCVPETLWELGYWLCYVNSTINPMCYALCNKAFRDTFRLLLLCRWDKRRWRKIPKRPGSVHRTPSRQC
M1 ag – human M1 muscarinic receptor agonism | CHO-K1 hM1, Fluo-8 calcium fluorescence, agonist mode; 0% DMSO, 100% acetylcholine EC100 | activation, % at 3 µM | 360,000 tested, 0.33% active | AID 588814;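 active = activation above the run's mean compound activation plus 3 SD, cut at about 16% in these data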;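 note: peak over basal fluorescence ratio within a 140 s kinetic read after compound addition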
CHO-K1 Ca ag – counter-screen for M1 agonists: effect in parental CHO-K1 cells | activation, % at 3 µM | Fluo-8 calcium fluorescence; scaled to maximal ATP response, vehicle zero | 360,000 tested, 0.48% active; in the data active = activation above about 15%;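 note: untransfected CHO-K1 host cells lacking M1 receptor as counterscreen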
CHO-K1 Ca antag – counter-screen for M1 antagonists: effect in parental CHO-K1 cells | ATP-induced calcium, Fluo-8 fluorescence | inhibition, % at 3 µM | 360,000 tested, 0.6% active | AID 602250;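 active = inhibition above a per-plate cutoff, the plate's mean sample inhibition plus 3 SD, cut at about 24% in these data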;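 note: 0% = DMSO plus EC80 ATP and 100% = DMSO alone without ATP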
CHO-K1 Ca PAM – counter-screen for M1 PAMs: effect in parental CHO-K1 cells; activation, % at 3 µM; 360,000 tested, 0.02% active; AID 602247; ATP EC20, Fluo-8 calcium fluorescence; 0% at ATP EC20, 100% at ATP max;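 active = activation above the run cutoff, the mean activation of all test compounds plus 3 SD, cut at about 40% in these data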;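 note: peak over basal fluorescence ratio in a 140 s read after ATP addition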
CHRM1 PAM – positive allosteric modulators of human M1 muscarinic receptor; P11229; CHO-K1 hM1, Fluo-8 calcium fluorescence, ACh EC20; 0% = ACh EC20, 100% = maximal ACh; activation, % at 3 µM; 360,000 tested, 0.088% active; AID 588819; in the data active = activation above about 19%, passing the limit was not always enough
An asterisk follows results filed as active; / = no result given. Sampled rows, rich in hits. Any-hit rate of the full collection: about 2.3%.

SMILES	CHRM1 antagonist	M1 ag	CHO-K1 Ca ag	CHO-K1 Ca antag	CHO-K1 Ca PAM	CHRM1 PAM
CCOC(=O)N1CCC(NC(=O)c2cc(S(=O)(=O)N3CCCC3)cn2C)CC1	2	-1	0	26*	-8	2
CN(CC(=O)NCC(=O)Nc1ccc(F)cc1)CC(=O)Nc1ccc(Cl)c(C(F)(F)F)c1	8	-1	2	-8	3	0
CCN=c1sc(C(=O)NCCc2ccccc2)cc(=O)n1CC	30*	4	6	15	7	-4
Cc1cc(NC(=O)COC(=O)c2n[nH]c3ccccc23)no1	-1	-1	0	29*	-8	1
O=C(Nc1ccc([N+](=O)[O-])cc1)Nc1nc(-c2ccc(Cl)s2)cs1	8	6	10	34*	-4	-10
COc1ccc(CCN2CC(O)=C(c3nc(C)cs3)C2=N)cc1OC	3	-4	0	15	-5	2
COC(=O)c1oc2ccccc2c1NC(=O)c1ccccc1O	-1	-4	3	1	11	0
CCC/C(O)=C1\C(=O)CCCC1=NCCc1c(C)[nH]c2ccc(OC)cc12	-1	-5	2	-23	15	4
COc1ccc2[nH]c3c(c2c1)CCNC3(C)CCc1ccc(Cl)nc1 (stereo not drawn)	-2	-8	3	-11	-1	-3
CC1CCCN(CCCNC(=O)c2ccc(CS(=O)(=O)c3c(Cl)cccc3Cl)o2)C1 (stereo not drawn)	57*	-5	1	-10	3	-21
O=S(=O)([O-])CCC[N+]1(CC#Cc2ccccc2)CCCCC1	-3	-3	1	-13	16	2
COc1ccc(/C=C/C(=O)NC(=S)NCC2CCCO2)cc1 (stereo not drawn)	6	-6	4	2	6	-1
Cc1ccc(Nc2nc(-c3c(C)nc4ncccn34)cs2)cc1	-9	-4	5	-13	23	5
CC(C)C(O)(CC#CCN1CCCC1)c1ccccc1 (stereo not drawn)	99*	-8	2	-8	17	-26
CS(=O)(=O)N1CCN(c2ccccc2NC(=S)NC(=O)c2ccccc2[N+](=O)[O-])CC1	29*	-1	7	7	1	-25
CCO[C@H]1OC(C(=O)NCc2ccccc2)=C[C@@H](c2ccc3c(c2)OCO3)[C@@H]1CCCO	7	18*	10	-15	16	-5
O=C(C1CCN(S(=O)(=O)c2ccc(F)cc2)CC1)N1CCCC(C(F)(F)F)C1 (stereo not drawn)	3	-2	0	-5	-2	3
COc1ccccc1CNC(=O)COC(=O)c1n[nH]c2ccccc12	13	0	0	21	-7	-5
COC(=O)c1ccc(CSc2ncnc3ccccc23)o1	2	-5	0	25*	-6	0
C/C(=C/c1ccccc1)C(=O)N1CCN(c2ccc(F)cc2)CC1	-11	4	16*	4	16	8
O=C(NCC(c1ccco1)N1CCCC1)c1cccc(NS(=O)(=O)c2ccccc2)c1 (stereo not drawn)	90*	-8	3	-2	9	-27
COc1ccc(CNc2ccc(Br)cc2)cc1	-1	-4	1	-12	16	1
CC1CCC(NC(=O)c2cc(Cl)nc3ccccc23)CC1 (stereo not drawn)	-4	-4	0	5	-14	7
CCc1cccc(CC)c1N1C(=O)C2=C(SCCCS2)C1=O	16	20*	26*	12	-2	-16
COCc1nc(-c2ccc(-c3ccccc3)nc2OC)no1	-20	-3	0	-3	16	8
Cc1ccccc1-c1cc(C(=O)NCc2cccc(Br)c2)nn1CC1CC(c2cccc([N+](=O)[O-])c2)=NO1 (stereo not drawn)	4	-2	1	-10	-2	3
